Test results: the supplement of paper PMC3414501
Where a name gives a salt, the structure may show the parent alone.

Columns and labels:
[1] = tested on: S. cerevisiae SK1 pCDA2-eGFP (USY613), sporulating; assay: CDA2-GFP sporulation assay sensitivity score (z-score vs DMSO controls); higher = stronger inhibition of sporulation, active = hit call of the paper;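 also: active if sensitivity score above 5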
[2] = tested on: S. cerevisiae AD1-9 (efflux-pump deficient), vegetative growth in YPD; assay: growth sensitivity score (doubling time z-score vs DMSO controls); higher = slower growth, strongly negative scores also mark growth inhibition (complete suppression), active = hit call of the paper
In short: (§1)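 Optical density of Saccharomyces cerevisiae cultures in microtiter plates was followed every 15 min for 24 hours after seeding at an OD600 of 0.065. Eight solvent-only wells were run per experiment. Growth sensitivity scores were found by subtracting the solvent-only mean from the compound mean and dividing by the solvent-only standard deviation.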

[3] = tested on: S. cerevisiae BY4741 (wild-type), vegetative growth in YPD; assay: as above
In short: as §1

[4] = tested on: S. cerevisiae NKY1551 his4x/his4B, sporulating; assay: HIS4 meiotic recombination assay sensitivity score (z-score vs DMSO controls); higher = stronger inhibition of sporulation/recombination, active = hit call of the paper;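 also: active if sensitivity score above 5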

Structure (SMILES) | CDA2-GFP sporulation assay sensitivity score [1] | growth sensitivity score [2] | growth sensitivity score [3] | HIS4 meiotic recombination assay sensitivity score [4]
CN1CCc2cc(Cl)c(O)cc2[C@@H](c2ccccc2)C1 (stock concentration (mM, diluted 1:100): 9.9) | 15.9 (active) | 0.38 (inactive) | -0.55 (inactive) | 
CN[C@H]1CC[C@@H](c2ccc(Cl)c(Cl)c2)c2ccccc21 [Sertraline] (stock concentration (mM, diluted 1:100): 9) | -0.26 (inactive) |  |  | 
CC(N/C(=N\C#N)Nc1ccncc1)C(C)(C)C (stereo not drawn) [Pinacidil monohydrate] (stock concentration (mM, diluted 1:100): 10) | 1.62 (inactive) | -0.96 (inactive) | 1.52 (inactive) | 
COc1ccc(CN2CCN(C(c3ccc(F)cc3)c3ccc(F)cc3)CC2)c(OC)c1OC [Lomerizine dihydrochloride] (stock concentration (mM, diluted 1:100): 8.7) | 13.1 (active) |  | 2.29 (active) | -0.52 (inactive)
CNCCCCOc1ccccc1Cc1ccccc1 [Bifemelane] (stock concentration (mM, diluted 1:100): 10) | 1.21 (inactive) | 127 (active) | 3.54 (active) | 
CC(C)(O)c1ccccc1CC[C@@H](SCC1(CC(=O)O)CC1)c1cccc(/C=C/c2ccc3ccc(Cl)cc3n2)c1 [Montelukast] (stock concentration (mM, diluted 1:100): 9.6) |  | 0.91 (inactive) | -1.05 (inactive) | 0.61 (inactive)
CCCCCNC(=N)N/N=C/c1c[nH]c2ccc(OC)cc12 [Tegaserod maleate] (stock concentration (mM, diluted 1:100): 7.2) | -3.28 (inactive) |  |  | 
CNC(=C[N+](=O)[O-])NCCSCc1csc(CN(C)C)n1 [Nizatidine] (stock concentration (mM, diluted 1:100): 10) | -0.14 (inactive) | -0.22 (inactive) | -0.09 (inactive) | 
COc1c(N2C[C@@H]3CCCN[C@@H]3C2)c(F)cc2c(=O)c(C(=O)O)cn(C3CC3)c12 [Moxifloxacin hydrochloride] (stock concentration (mM, diluted 1:100): 9.2) | 2.59 (inactive) | 22.4 (active) | 0.08 (inactive) | 
C=C1/C(=C\C=C2/CCC[C@]3(C)[C@@H]([C@H](C)/C=C/[C@@H](O)C4CC4)CC[C@@H]23)C[C@@H](O)C[C@@H]1O [Calcipotriol] (stock concentration (mM, diluted 1:100): 10.1) |  |  | -0.31 (inactive) | 
O=C1[C@H](CC[C@H](O)c2ccc(F)cc2)[C@@H](c2ccc(O)cc2)N1c1ccc(F)cc1 [Ezetimibe] (stock concentration (mM, diluted 1:100): 10) | -0.54 (inactive) |  | -0.7 (inactive) | 
OCc1cc(C(O)CNCCCCCCOCCCCc2ccccc2)ccc1O (stereo not drawn) [Salmeterol] (stock concentration (mM, diluted 1:100): 10) | 10.5 (inactive) | 41.2 (active) | 3.81 (active) | 
C#C[C@]1(O)CC[C@H]2[C@@H]3CCC4=CC(=O)CC[C@@H]4[C@H]3CC[C@@]21CC [Levonorgestrel] (stock concentration (mM, diluted 1:100): 10) | 0.19 (inactive) | -0.41 (inactive) | 0.89 (inactive) | 
CCc1nn(CCCN2CCN(c3cccc(Cl)c3)CC2)c(=O)n1CCOc1ccccc1 [Nefazodone] (stock concentration (mM, diluted 1:100): 9.3) | 5.84 (active) |  | 9.68 (active) | 
N[C@@H]1CONC1=O [D-Cycloserine] (stock concentration (mM, diluted 1:100): 10) | 0.63 (inactive) | 1.38 (inactive) | 1.58 (inactive) | 
CCN1CC(CCN2CCOCC2)C(c2ccccc2)(c2ccccc2)C1=O (stereo not drawn) [Doxapram hydrochloride] (stock concentration (mM, diluted 1:100): 10.4) | -0.58 (inactive) | -0.91 (inactive) | -0.29 (inactive) | 
COc1ccc2[nH]c([S+]([O-])Cc3ncc(C)c(OC)c3C)nc2c1 (stereo not drawn) [Esomeprazole mg] (stock concentration (mM, diluted 1:100): 4.8) | 3.2 (inactive) | -2.89 | 0.69 (inactive) | 
